# About 83,000 compounds went through this panel and 20% of them were active in at least one assay; those are over-represented in the sample as a whole.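 Step 1: grow cells in 96-well plates. Step 2: add test compound at a single concentration. Step 3: incubate 48 h. Step 4: record percent growth.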 A number with no mark means an inactive call. Active and inactive are the calls of the source. Rule for the calls: active = growth percent below 10; inactive = the rest.
# Test system: OVCAR-4 ovarian
# Test: NCI-60 one-dose screen, 48 h (100 = growth as untreated, 0 = no growth, -100 = all killed)
# Conditions: 10 µM unless noted
row,Compound,growth
1,Cc1cc(=O)oc2cc(Oc3nc(-c4ccccc4)cn4c(-c5ccccc5)cnc34)ccc12,60.7%
2,Cc1ccc2c(n1)C[C@H](C(C)(C)O)CC[C@H]2C,99.6%
3,Nc1nc(N)c2c(n1)NC(c1cccc(Nc3ccnc4cc(C(F)(F)F)ccc34)c1)CC(c1ccc(Cl)cc1)=N2 (stereo not given),60.1%
4,C(CCCSC1=NCCN1)CCSC1=NCCN1,98.2%
5,O=S(=O)(Nc1ccc(Br)cc1)c1ccc(-c2cnc(C3CC3)o2)cc1,67.8%
6,Nc1n[nH]c2cccc(C#Cc3cccc(C(=O)Nc4ccc(Cl)c(C(F)(F)F)c4)c3)c12,56.2%
7,NC(=N\N=C/c1ccc(Cl)cc1Cl)/C(N)=N\N=C/c1ccc(Cl)cc1Cl,-34% (active)
8,COc1cc(C(=O)/C=C/c2c(-c3cccs3)nc3sc(C)cn23)cc(OC)c1OC,14.3%
9,Nc1nc(=O)n([C@H]2CC=C(CO)O2)cc1F,107%
10,COc1ccc(Nc2nccc(Nc3ccc4[nH]ncc4c3)n2)cc1,33.3%
11,Cc1[nH]c(C(=O)Nc2ccccc2OC2CCNC2)c(Cl)c1Cl (stereo not given),79.1%
12,CCN1CCN(CCOc2ccc(CNc3ccc4nc(CCC5CCCCC5)[nH]c4c3)cc2)CC1,48.2%
13,O=C1NCCS(=O)(=O)/C1=C\C=C\c1cccc(C(F)(F)F)c1,53.4%
14,CCCCCCCCCCCCCC[n+]1ccc2c(C)c3c(c(C)c2c1)c1cc(O)ccc1n3CC,-59.8% (active)
15,CCCc1cc(CCC)n2nc(N)nc2n1,116%
